Each molecule was assayed against Misshapen-like kinase 1 (Homo sapiens) (UniProt Q8N4C8). Conditions: at 1 µM.
Chain of Misshapen-like kinase 1 (Homo sapiens) (Q8N4C8 whole entry, looked up): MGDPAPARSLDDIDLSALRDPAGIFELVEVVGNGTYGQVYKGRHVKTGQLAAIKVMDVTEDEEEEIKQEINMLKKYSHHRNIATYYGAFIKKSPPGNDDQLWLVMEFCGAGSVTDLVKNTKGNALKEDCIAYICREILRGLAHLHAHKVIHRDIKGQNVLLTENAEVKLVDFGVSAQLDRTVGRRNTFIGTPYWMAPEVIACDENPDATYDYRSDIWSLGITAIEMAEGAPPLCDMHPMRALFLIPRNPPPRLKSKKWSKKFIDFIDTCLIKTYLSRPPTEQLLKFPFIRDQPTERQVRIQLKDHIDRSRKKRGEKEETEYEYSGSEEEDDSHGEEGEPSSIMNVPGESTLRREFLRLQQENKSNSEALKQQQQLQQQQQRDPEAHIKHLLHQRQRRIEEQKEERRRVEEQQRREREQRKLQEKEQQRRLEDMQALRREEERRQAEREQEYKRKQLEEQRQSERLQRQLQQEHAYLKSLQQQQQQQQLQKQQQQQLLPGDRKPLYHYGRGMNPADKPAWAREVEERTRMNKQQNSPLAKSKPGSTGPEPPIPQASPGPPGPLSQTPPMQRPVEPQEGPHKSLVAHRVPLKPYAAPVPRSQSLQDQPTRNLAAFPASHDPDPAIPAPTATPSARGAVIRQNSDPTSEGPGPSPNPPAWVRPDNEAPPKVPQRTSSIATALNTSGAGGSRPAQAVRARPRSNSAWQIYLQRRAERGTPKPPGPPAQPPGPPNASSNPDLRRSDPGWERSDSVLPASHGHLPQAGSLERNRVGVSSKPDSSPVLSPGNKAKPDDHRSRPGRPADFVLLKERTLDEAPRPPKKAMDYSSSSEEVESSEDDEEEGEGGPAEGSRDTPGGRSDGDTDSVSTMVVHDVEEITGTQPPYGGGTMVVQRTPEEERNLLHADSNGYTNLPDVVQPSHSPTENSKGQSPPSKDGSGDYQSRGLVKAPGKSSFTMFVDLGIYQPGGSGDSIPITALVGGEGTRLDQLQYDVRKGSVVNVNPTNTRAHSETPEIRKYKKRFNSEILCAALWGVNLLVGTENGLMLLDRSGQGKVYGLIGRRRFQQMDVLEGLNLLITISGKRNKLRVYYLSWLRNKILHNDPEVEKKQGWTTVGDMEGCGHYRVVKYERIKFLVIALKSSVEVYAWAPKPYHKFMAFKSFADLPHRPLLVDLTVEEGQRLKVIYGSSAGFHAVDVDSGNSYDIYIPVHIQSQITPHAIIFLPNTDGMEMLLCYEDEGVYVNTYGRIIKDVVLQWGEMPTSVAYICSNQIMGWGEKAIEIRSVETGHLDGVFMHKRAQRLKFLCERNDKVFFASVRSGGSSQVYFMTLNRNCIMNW
In the case of `O=[N+]([O-])/C=C/c1ccc2c(c1)OCO2`, the residual activity is reported as 97%. `O=C1c2ccccc2-c2nc3nnnn3nc21` showed a residual activity of 105%. In the case of `N/C(=N\[N+](=O)[O-])N/N=C\c1ccc(-c2cccc([N+](=O)[O-])c2)o1`, the residual activity is reported as 99%. Work on `C[S+]([O-])c1ccc(-c2nc(-c3ccc(F)cc3)c(-c3ccncc3)[nH]2)cc1` (centres undefined) yielded a residual activity of 112%. With `COc1cc2ncnc(Nc3ccc(OCc4ccccc4)cc3)c2cc1OC` the residual activity was 87%. For `O=c1[nH]c2ccccc2n1C1CCN(Cc2ccc(-c3nc4cc5[nH]cnc5cc4nc3-c3ccccc3)cc2)CC1`, the residual activity was 97%. Molecule `O=C1NC(=O)c2c1c1c3ccccc3n3c1c1c2c2ccccc2n1C1CCC3O1` has a residual activity of 86%. `CC(C)(C)c1cc(C=C(C#N)C#N)cc(Br)c1O` gave a residual activity of 122%. `COc1ccc2c(c[n+](C)c3c4cc5c(cc4ccc23)OCO5)c1OC` showed a residual activity of 97%. Work on `COC(=O)[C@@]1(O)C[C@H]2O[C@]1(C)n1c3ccccc3c3c4c(c5c6ccccc6n2c5c31)C(=O)NC4` yielded a residual activity of 0%. `COc1ccc2c(c1)/C(=C/c1cnc[nH]1)C(=O)N2` gave a residual activity of 68%. Work on `O=C1Nc2ccc3ncsc3c2/C1=C/c1c[nH]cn1` yielded a residual activity of 27%. `c1cc(-c2cnn3cc(-c4ccc(OCCN5CCCCC5)cc4)cnc23)ccn1` was tested, and the residual activity was 59%. For `COc1cc(OC)c(/C=C2\C(=O)Nc3ccccc32)c(OC)c1`, the residual activity was 105%.

These molecules were tested against Misshapen-like kinase 1 (Homo sapiens) (UniProt Q8N4C8). Conditions: at 10 µM.
With `CCn1cnc2c(Nc3cccc(Cl)c3)nc(N[C@@H]3CCCC[C@@H]3N)nc21` the residual activity was 80%. For `O=[N+]([O-])/C=C/c1ccc2c(c1)OCO2`, the residual activity was 82%. `O=C1c2ccccc2-c2nc3nnnn3nc21` was tested, and the residual activity was 107%. `N/C(=N\[N+](=O)[O-])N/N=C\c1ccc(-c2cccc([N+](=O)[O-])c2)o1` gave a residual activity of 78%. In the case of `C[S+]([O-])c1ccc(-c2nc(-c3ccc(F)cc3)c(-c3ccncc3)[nH]2)cc1` (centres undefined), the residual activity is reported as 63%. Work on `COc1cc2ncnc(Nc3ccc(OCc4ccccc4)cc3)c2cc1OC` yielded a residual activity of 71%. Work on `O=c1[nH]c2ccccc2n1C1CCN(Cc2ccc(-c3nc4cc5[nH]cnc5cc4nc3-c3ccccc3)cc2)CC1` yielded a residual activity of 80%. `O=C1NC(=O)c2c1c1c3ccccc3n3c1c1c2c2ccccc2n1C1CCC3O1` showed a residual activity of 71%. `CC(C)(C)c1cc(C=C(C#N)C#N)cc(Br)c1O` was tested, and the residual activity was 113%. `COc1ccc2c(c[n+](C)c3c4cc5c(cc4ccc23)OCO5)c1OC` gave a residual activity of 75%. `COC(=O)[C@@]1(O)C[C@H]2O[C@]1(C)n1c3ccccc3c3c4c(c5c6ccccc6n2c5c31)C(=O)NC4` was tested, and the residual activity was 1%. Molecule `COc1ccc2c(c1)/C(=C/c1cnc[nH]1)C(=O)N2` has a residual activity of 14%. `O=C1Nc2ccc3ncsc3c2/C1=C/c1c[nH]cn1` was tested, and the residual activity was 6%. `c1cc(-c2cnn3cc(-c4ccc(OCCN5CCCCC5)cc4)cnc23)ccn1` was tested, and the residual activity was 13%. `COc1cc(OC)c(/C=C2\C(=O)Nc3ccccc32)c(OC)c1` gave a residual activity of 50%.

— ChEMBL document CHEMBL2218924, “A broad activity screen in support of a chemogenomic map for kinase signalling research and drug discovery” (Biochem J, 2013)
